# Results from PubChem BioAssay (NCI).
# About 79,000 compounds went through this panel and 15% of them were active in at least one assay; those are over-represented in the sample as a whole. Unmarked numbers belong to inactive results. Active and inactive are the calls of the source. Rule as the data show it: active = growth inhibition above about 70%; inactive = the rest.
# Experiments:
# [1] = NCI Yeast Anticancer Drug Screen. Data for the rad50 strain (AID 155);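 also: 0% = growth of vehicle-only cultures of the same strain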; conditions: S. cerevisiae rad50 strain growth inhibition, stronger effect = higher value
# In short: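 Compounds were tested on a yeast strain with an engineered DNA damage repair alteration; the reported value is growth inhibition normalised to vehicle treatment.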
# [2] = NCI Yeast Anticancer Drug Screen. Data for the mec2-1 strain (AID 157); conditions: S. cerevisiae mec2-1 strain, stronger effect = higher value
# In short: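 Compounds were applied to mec2-1 yeast cells. Their growth was then compared with that of vehicle-treated cultures to give growth inhibition.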
# [3] = NCI Yeast Anticancer Drug Screen. Data for the sgs1 mgt1 strain (AID 161);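 also: 0% = growth of cultures given vehicle only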; conditions: S. cerevisiae sgs1 mgt1 strain, stronger effect = higher value
# In short: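 Compounds are added to genetically altered yeast, and growth is compared with cultures given vehicle alone to give percent inhibition.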
# [4] = NCI Yeast Anticancer Drug Screen. Data for the cln2 rad14 strain (AID 165);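 also: 0% = growth equal to vehicle treated cultures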; conditions: S. cerevisiae cln2 rad14 strain, stronger effect = higher value
# In short: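 Strain: cln2 rad14 yeast, altered in cell cycle control and DNA damage repair. Read-out: growth inhibition vs vehicle.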
# [5] = NCI Yeast Anticancer Drug Screen. Data for the bub3 strain (AID 167); conditions: S. cerevisiae bub3 mutant strain, stronger effect = higher value
# In short: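 Growth of a checkpoint-deficient yeast mutant is measured after compound exposure. Values represent inhibition relative to vehicle.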
# [6] = NCI Yeast Anticancer Drug Screen. Data for the mlh1 rad18 strain (AID 175); conditions: S. cerevisiae mlh1 rad18 strain growth inhibition, stronger effect = higher value
# In short: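 A repair-deficient yeast strain is exposed to test compound, and growth is scored relative to vehicle-treated controls.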
# [7] = at 5.0 µM (retest, dose inferred, filed as 0.5)
# [8] = at 50.0 µM (retest, dose inferred, filed as 5.0)
Compound,"growth inhibition [1, 7]","growth inhibition [1, 8]",growth inhibition ([1]; at 50.0 µM),"growth inhibition [2, 7]","growth inhibition [2, 8]",growth inhibition ([2]; at 50.0 µM),"growth inhibition [3, 7]","growth inhibition [3, 8]",growth inhibition ([3]; at 50.0 µM),"growth inhibition [4, 7]","growth inhibition [4, 8]",growth inhibition ([4]; at 50.0 µM),"growth inhibition [5, 7]","growth inhibition [5, 8]",growth inhibition ([5]; at 50.0 µM),"growth inhibition [6, 7]","growth inhibition [6, 8]",growth inhibition ([6]; at 50.0 µM)
OC(c1ccccc1)(c1ccccc1)c1ccccn1,-6%,-9%,4.55%,-14%,2%,53.4%,-5%,5%,9.4%,-6%,5%,2.7%,-3%,3%,13.8%,-21%,-5%,-6.2%
[C-]#[O+].[C-]#[O+].[C-]#[O+].[C-]#[O+].[Mo].c1cnc2c(c1)ccc1cccnc12,-2%,0%,81% (active),-8%,-6%,60.4%,-6%,-2%,71.4% (active),-5%,-17%,39.6%,-1%,6%,79.1% (active),-4%,-8%,81.9% (active)
CCCC(=O)O.CCCC(=O)O.CCCC(=O)O.CCCC(=O)O.[Rh].[Rh],25%,44%,22%,34%,61%,48.5%,28%,59%,30.1%,42%,69%,43.5%,37%,64%,33.7%,29%,52%,24.1%
ClCc1ccncc1,38%,73% (active),54.9%,26%,46%,47.2%,55%,69%,69.4%,38%,57%,51%,31%,73% (active),58%,25%,66%,57.6%
CN(Cc1ccccc1)CC(O)c1cccc(I)c1 (stereo not given),-3%,18%,49.5%,-3%,9%,11.3%,-2%,36%,51.6%,1%,11%,31.6%,0%,35%,56.2%,-4%,24%,27.2%
O=P(c1cccc(C(F)(F)F)c1)(c1cccc(C(F)(F)F)c1)c1cccc(C(F)(F)F)c1.O=P(c1cccc(C(F)(F)F)c1)(c1cccc(C(F)(F)F)c1)c1cccc(C(F)(F)F)c1.[Cl][Sn]([Cl])([Cl])[Cl],3%,79% (active),31.7%,3%,83% (active),18.5%,3%,79% (active),-5.9%,-10%,73% (active),62.8%,4%,89% (active),48.8%,9%,81% (active),61.1%
COc1ccc(O)c(/C=C/[N+](=O)[O-])c1,16%,99% (active),99.4% (active),-1%,99% (active),98.8% (active),20%,99% (active),99.1% (active),5%,98% (active),99.2% (active),41%,99% (active),99.3% (active),21%,99% (active),98.9% (active)
CCC[CH2][Sn]([CH2]CCC)([O]C(=O)CCC(C)=O)[O]C(=O)CCC(C)=O,73% (active),98% (active),87% (active),80% (active),99% (active),91.7% (active),79% (active),99% (active),89.7% (active),74% (active),99% (active),90.3% (active),89% (active),99% (active),88.4% (active),81% (active),98% (active),91.7% (active)
COC(C)(C)[CH]([Hg][Cl])n1ccccc1=O (stereo not given),99% (active),99% (active),99.3% (active),99% (active),100% (active),99.4% (active),99% (active),99% (active),99.3% (active),98% (active),99% (active),99.2% (active),99% (active),99% (active),99.1% (active),98% (active),98% (active),99.3% (active)
O=C1CCCC1Cl (stereo not given),-2%,3%,39.8%,-2%,-3%,82.6% (active),-4%,0%,12.5%,-2%,-8%,81.9% (active),4%,-4%,99.3% (active),-3%,3%,56.9%
O=C(O)C1CC2c3ccccc3C1([N+](=O)[O-])c1ccccc12 (stereo not given),0%,8%,14.2%,-1%,4%,1.45%,0%,7%,31.1%,-3%,15%,41%,2%,6%,3.5%,0%,8%,21.1%
CC([CH2][Hg][Cl])c1ccccc1 (stereo not given),99% (active),99% (active),99.3% (active),100% (active),100% (active),99.5% (active),100% (active),99% (active),99.6% (active),99% (active),99% (active),99.5% (active),99% (active),99% (active),99.6% (active),100% (active),99% (active),99.5% (active)
CN(C)C(=S)[S][Hg][c]1ccccc1,64%,87% (active),91.3% (active),69%,75% (active),93.4% (active),101% (active),99% (active),93.7% (active),54%,99% (active),92.8% (active),101% (active),100% (active),92.1% (active),52%,70% (active),91.5% (active)
O=[N+]([O-])c1ccc(CS(=O)(=O)C(Cl)Cl)o1,10%,79% (active),92% (active),-1%,52%,59.5%,3%,79% (active),87.9% (active),-6%,68%,78.8% (active),-7%,56%,48.1%,15%,90% (active),95.6% (active)
COc1c[c]([Hg][O]C(C)=O)c(OC)c(NC(=O)CC(C)=O)[c]1[Hg][O]C(C)=O,97% (active),95% (active),89.7% (active),99% (active),96% (active),92.5% (active),100% (active),93% (active),92.5% (active),43%,96% (active),90% (active),99% (active),96% (active),90.8% (active),95% (active),95% (active),88.6% (active)
CCNC(=O)OOC(C)(C)C,16%,93% (active),74.7% (active),6%,83% (active),19.7%,4%,94% (active),-5.55%,-2%,77% (active),-17.8%,-2%,72% (active),1.45%,19%,96% (active),21.7%
O=C(O)C(CSC(c1ccccc1)c1ccccc1)NC(=O)C(c1ccccc1)c1ccccc1 (stereo not given),6%,86% (active),52.5%,11%,89% (active),83.3% (active),11%,86% (active),69.8%,15%,84% (active),96.2% (active),8%,64%,85.7% (active),9%,88% (active),97.1% (active)
CC1(C)C2CCC([CH2][Hg][Cl])C1C2 (stereo not given),99% (active),98% (active),98.8% (active),100% (active),95% (active),99.2% (active),100% (active),97% (active),99.2% (active),99% (active),98% (active),99% (active),99% (active),98% (active),99.3% (active),100% (active),98% (active),99% (active)
CCCCCCCCCCCCCC(=O)[O][Hg][c]1ccccc1,99% (active),93% (active),99.5% (active),100% (active),99% (active),99.6% (active),100% (active),99% (active),99.6% (active),99% (active),98% (active),99.6% (active),99% (active),99% (active),99.5% (active),99% (active),99% (active),99.6% (active)
c1ccc(C[As](c2ccccc2)c2ccccc2)cc1,99% (active),3%,99.2% (active),99% (active),15%,99.5% (active),99% (active),36%,99.5% (active),98% (active),-98%,99.2% (active),99% (active),22%,99.4% (active),99% (active),23%,99.2% (active)
